“And” between values parts separate entries of the source, which are not always exact repeats. Equal entries are not always repeated. Inconclusive results are not listed. A structure can be active in one record and inactive in another. The source made the active and inactive calls. Unless noted, calls come from the whole dose curve; as a rule, active = well fitted curve in the direction sought with a large enough effect in the repeat runs; inconclusive = weak or mixed curves; inactive = no such curve, though single readings can be large; an effect the other way counts as inactive or inconclusive.

Test [1] can be described thus: qHTS assay to identify small molecule antagonists of the thyroid receptor (TR) signaling pathway - cell viability counter screen (AID 743064). Note: nearly all actives have a fitted effect of over 50% in size. Put shortly: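 Rat GH3 pituitary tumor cells stably expressing two TR response elements driving luciferase were plated, rested 4 h, then dosed with library compounds and T3 (1 nM final). After 23.5 h at 37 °C, CellTiter-Fluor was added for 30 min and fluorescence recorded.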

Test [2] can be described thus: qHTS assay to identify small molecule antagonists of the thyroid receptor (TR) signaling pathway (AID 743065). Note: series mostly up to about 70 µM; nearly all actives have a fitted effect of over 55% in size. The method, boiled down:
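GH3.TRE-Luc rat pituitary cells (two TREs driving luciferase) were dosed with compound, then stimulated with 1 nM T3 (final) for 23.5 h at 37 C. ONE-Glo luminescence was the read-out, with CellTiter-Fluor fluorescence as the cytotoxicity counter-screen.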

In test [3] the test system is thyroid hormone receptor (rat, GH3 cells). Put plainly: qHTS assay to identify small molecule agonists of the thyroid receptor (TR) signaling pathway (AID 743066; calls by dose curve).
For test [4], the target named is Estrogen receptor (Homo sapiens) (UniProt P03372). Put plainly: qHTS assay to identify small molecule antagonists of the estrogen receptor alpha (ER-alpha) signaling pathway (AID 743069; active = well fitted curve in the direction sought with a large enough effect in the signal ratio in the repeat runs, not every such curve was filed as active; the % refers to the signal ratio). The method, boiled down:
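In this cell-based reporter format, GripTite HEK293 cells harbouring ER-alpha-UAS-bla were grown overnight with 2% charcoal-stripped FBS, dosed with DMSO-dissolved compounds, then challenged with 17beta-estradiol. After 18 hr at 37C, beta-lactamase activity was detected by FRET fluorescence.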

The nature of test [5]: qHTS assay to identify small molecule antagonists of the estrogen receptor alpha (ER-alpha) signaling pathway - cell viability counter screen (AID 743074; calls by dose curve; note: nearly all actives have a fitted effect of over 45% in size).
Test [6] addresses Estrogen receptor (Homo sapiens) (UniProt P03372). Kind of test: qHTS assay to identify small molecule agonists of the estrogen receptor alpha (ER-alpha) signaling pathway (AID 743075; calls by dose curve).
The nature of test [7]: qHTS assay to identify small molecule antagonists of the estrogen receptor alpha (ER-alpha) signaling pathway using the BG1 cell line (AID 743080; calls by dose curve;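 note: BG1 cells stimulated with 17beta-estradiol alongside compound; series mostly up to about 70 µM; nearly all actives have a fitted effect of over 25% in size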). The method, boiled down: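 Luciferase inhibition measured with ONE-Glo after 30 min at RT in BG1Luc4E2 cells given test compounds and 17beta-estradiol for 21.5 h at 37 C; CellTiter-Fluor viability read in the same wells beforehand.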

Test [8] can be described thus: qHTS assay to identify small molecule antagonists of the estrogen receptor alpha (ER-alpha) signaling pathway using the BG1 cell line - cell viability counter screen (AID 743081).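 Note: compound given together with 17beta-estradiol as the ER stimulus; series mostly up to about 70 µM; nearly all actives have a fitted effect of over 45% in size.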
Another test addresses Aromatase (Homo sapiens) (UniProt P11511). Put plainly: qHTS assay to identify aromatase inhibitors (AID 743083). Note: series mostly up to about 70 µM; nearly all actives have a fitted effect of over 55% in size.
The nature of test [9]: qHTS assay to identify aromatase inhibitors - cell viability counter screen (AID 743084).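 Note: cells stimulated with testosterone during compound exposure; nearly all actives have a fitted effect of over 55% in size.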
The target in test [10] is Aryl hydrocarbon receptor (Homo sapiens) (UniProt P35869). Put plainly: qHTS assay to identify small molecule that activate the aryl hydrocarbon receptor (AhR) signaling pathway (AID 743085).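 Note: HG2L7.5c1 human HepG2 liver cells with stably integrated DRE-driven firefly reporter; series mostly up to about 70 µM; nearly all actives have a fitted effect of over 15% in size.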 The method, boiled down: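 Compounds were tested in HepG2 hepatocellular carcinoma cells harbouring a stably integrated luciferase gene under control of 20 DREs. Increased reporter signal after 24 h treatment at 37C was taken as AhR activation.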

The nature of test [11]: qHTS assay to identify small molecule that activate the aryl hydrocarbon receptor (AhR) signaling pathway - cell viability counter screen (AID 743086).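 Note: HepG2 liver cells carrying the AhR DRE luciferase reporter; series mostly up to about 70 µM; nearly all actives have a fitted effect of over 45% in size.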 Put shortly:
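HepG2-AhR-luc (HG2L7.5c1) cells, 4000/well, treated 24 h at 37 C with compound; viability measured as CellTiter-Fluor fluorescence after 30 min in the same wells as the luciferase read.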

Test [12] is described as follows: qHTS assay for small molecule agonists of the antioxidant response element (ARE) signaling pathway (AID 743202; active = well fitted activation curve with a large enough effect in the signal ratio in the repeat runs, not every such curve was filed as active; the % refers to the signal ratio). Put shortly:
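HepG2 ARE-bla cells; 16 h treatment at 37 C; FRET-based beta-lactamase fluorescence read after 2 h substrate incubation at room temperature.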

Test [13] can be described thus: qHTS assay for small molecule agonists of the antioxidant response element (ARE) signaling pathway - cell viability counter screen (AID 743203; calls by dose curve; note: nearly all actives have a fitted effect of over 55% in size). Put shortly:
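Parallel cytotoxicity read-out for the ARE-bla screen: HepG2 reporter cells, 16 hrs with compounds, then CellTiter-Glo luminescence.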

A short description of test [14]: qHTS assay for small molecule activators of the heat shock response signaling pathway - cell viability counter screen (AID 743209). Note: nearly all actives have a fitted effect of over 50% in size. Put shortly: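 To flag cytotoxic compounds, HSE-bla HeLa cells plated at 1500 cells/well were dosed for 5 h at 37 C, followed by the reporter FRET read and then CellTiter-Glo, with luminescence recorded 30 min after reagent addition.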

Test [15] can be described thus: qHTS assay for small molecule activators of the heat shock response signaling pathway (AID 743210; active = well fitted activation curve with a large enough effect in the signal ratio in the repeat runs, with a control signal flat, not every such curve was filed as active; the % refers to the signal ratio;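 note: HeLa cells with beta-lactamase reporter driven by heat shock elements; series mostly up to about 63 µM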). The method, boiled down:
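Following overnight attachment, HSE-bla HeLa cells received test compounds for 5 h at 37 C; beta-lactamase activity was then detected via FRET substrate fluorescence.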

The target in test [16] is Estrogen receptor (Homo sapiens) (UniProt P03372). Put plainly: qHTS assay to identify small molecule agonists of the estrogen receptor alpha (ER-alpha) signaling pathway using the BG1 cell line (AID 743079). Note: nearly all actives have a fitted effect of over 20% in size. Note: potency is the fitted concentration of half-maximal effect.
For test [17], the target named is Peroxisome proliferator-activated receptor gamma (Homo sapiens) (UniProt P37231). Put plainly: qHTS assay to identify small molecule agonists of the peroxisome proliferator-activated receptor gamma (PPARg) signaling pathway (AID 743094; active = well fitted activation curve with a large enough effect in the signal ratio in the repeat runs, not every such curve was filed as active; the % refers to the signal ratio). Put shortly:
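Fluorescence-based beta-lactamase readout in HEK293H PPARg UAS-bla cells after 17 h compound exposure (37C) and 1 h B/G FRET substrate incubation at room temperature.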

For test [18] the target is unchanged. Kind of test: qHTS assay to identify small molecule antagonists of the peroxisome proliferator-activated receptor gamma (PPARg) signaling pathway (AID 743191; calls by dose curve; note: series mostly up to about 63 µM; nearly all actives have a fitted effect of over 30% in size). Put shortly:
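GeneBLAzer PPARg UAS-bla HEK293H cells, 5 h post-plating, exposed to compounds 17 h at 37C. LiveBLAzer B/G FRET substrate added for 1 h at room temperature; beta-lactamase reporter read by fluorescence intensity.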

The nature of test [19]: qHTS assay to identify small molecule antagonists of the peroxisome proliferator-activated receptor gamma (PPARg) signaling pathway - cell viability counter screen (AID 743194). Note: nearly all actives have a fitted effect of over 55% in size. Put shortly: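 Cytotoxicity counter screen in PPARg-bla HEK293H cells, same wells as reporter assay. Compounds plus 50 nM rosiglitazone (final) for 17 h at 37 C, then viability read by CellTiter-Glo luminescence.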

Sequence of Aromatase (Homo sapiens) (P11511 whole entry, looked up): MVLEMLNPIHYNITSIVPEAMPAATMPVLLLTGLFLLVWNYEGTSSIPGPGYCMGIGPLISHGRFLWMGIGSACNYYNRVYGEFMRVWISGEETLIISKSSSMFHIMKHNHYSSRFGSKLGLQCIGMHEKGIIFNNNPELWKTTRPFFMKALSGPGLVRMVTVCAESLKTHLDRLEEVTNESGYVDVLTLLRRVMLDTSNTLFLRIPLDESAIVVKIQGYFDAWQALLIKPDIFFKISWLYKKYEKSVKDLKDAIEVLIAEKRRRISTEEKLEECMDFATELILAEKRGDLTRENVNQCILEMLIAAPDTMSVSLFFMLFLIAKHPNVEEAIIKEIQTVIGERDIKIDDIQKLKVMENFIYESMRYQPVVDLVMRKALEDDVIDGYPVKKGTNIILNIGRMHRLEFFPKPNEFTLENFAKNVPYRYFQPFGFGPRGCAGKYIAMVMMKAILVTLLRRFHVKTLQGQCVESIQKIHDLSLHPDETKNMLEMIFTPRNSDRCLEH
Sequence of Estrogen receptor (Homo sapiens) (P03372 whole entry, looked up): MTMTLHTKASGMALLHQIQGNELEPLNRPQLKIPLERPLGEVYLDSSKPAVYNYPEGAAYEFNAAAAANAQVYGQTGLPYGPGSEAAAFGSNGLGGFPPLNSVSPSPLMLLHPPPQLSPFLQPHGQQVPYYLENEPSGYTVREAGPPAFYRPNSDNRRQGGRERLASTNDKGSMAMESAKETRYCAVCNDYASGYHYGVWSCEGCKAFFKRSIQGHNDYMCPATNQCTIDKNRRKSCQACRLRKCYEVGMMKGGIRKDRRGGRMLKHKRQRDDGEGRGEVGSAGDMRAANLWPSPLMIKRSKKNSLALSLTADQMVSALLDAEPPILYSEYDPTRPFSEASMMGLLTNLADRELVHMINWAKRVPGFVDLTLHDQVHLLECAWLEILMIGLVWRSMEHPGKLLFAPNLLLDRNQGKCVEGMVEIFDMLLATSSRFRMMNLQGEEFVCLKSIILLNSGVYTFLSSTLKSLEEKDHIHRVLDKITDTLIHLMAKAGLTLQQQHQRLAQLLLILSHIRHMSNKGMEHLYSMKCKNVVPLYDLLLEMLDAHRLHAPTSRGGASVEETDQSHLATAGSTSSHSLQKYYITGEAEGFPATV
Sequence of Peroxisome proliferator-activated receptor gamma (Homo sapiens) (P37231 whole entry, looked up): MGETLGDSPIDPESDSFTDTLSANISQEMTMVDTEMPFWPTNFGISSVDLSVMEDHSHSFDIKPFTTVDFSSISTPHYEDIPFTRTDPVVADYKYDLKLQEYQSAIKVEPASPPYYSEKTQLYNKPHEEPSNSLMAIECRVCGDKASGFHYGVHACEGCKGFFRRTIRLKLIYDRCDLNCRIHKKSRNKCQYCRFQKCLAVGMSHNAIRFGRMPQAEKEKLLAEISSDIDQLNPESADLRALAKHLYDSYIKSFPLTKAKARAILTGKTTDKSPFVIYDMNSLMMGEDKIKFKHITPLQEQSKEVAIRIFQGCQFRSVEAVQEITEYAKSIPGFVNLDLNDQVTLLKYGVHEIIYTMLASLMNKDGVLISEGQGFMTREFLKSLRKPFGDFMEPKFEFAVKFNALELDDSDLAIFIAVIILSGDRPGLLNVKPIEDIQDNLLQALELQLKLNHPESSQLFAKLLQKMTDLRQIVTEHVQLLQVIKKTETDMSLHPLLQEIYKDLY
Sequence of Aryl hydrocarbon receptor (Homo sapiens) (P35869 whole entry, looked up): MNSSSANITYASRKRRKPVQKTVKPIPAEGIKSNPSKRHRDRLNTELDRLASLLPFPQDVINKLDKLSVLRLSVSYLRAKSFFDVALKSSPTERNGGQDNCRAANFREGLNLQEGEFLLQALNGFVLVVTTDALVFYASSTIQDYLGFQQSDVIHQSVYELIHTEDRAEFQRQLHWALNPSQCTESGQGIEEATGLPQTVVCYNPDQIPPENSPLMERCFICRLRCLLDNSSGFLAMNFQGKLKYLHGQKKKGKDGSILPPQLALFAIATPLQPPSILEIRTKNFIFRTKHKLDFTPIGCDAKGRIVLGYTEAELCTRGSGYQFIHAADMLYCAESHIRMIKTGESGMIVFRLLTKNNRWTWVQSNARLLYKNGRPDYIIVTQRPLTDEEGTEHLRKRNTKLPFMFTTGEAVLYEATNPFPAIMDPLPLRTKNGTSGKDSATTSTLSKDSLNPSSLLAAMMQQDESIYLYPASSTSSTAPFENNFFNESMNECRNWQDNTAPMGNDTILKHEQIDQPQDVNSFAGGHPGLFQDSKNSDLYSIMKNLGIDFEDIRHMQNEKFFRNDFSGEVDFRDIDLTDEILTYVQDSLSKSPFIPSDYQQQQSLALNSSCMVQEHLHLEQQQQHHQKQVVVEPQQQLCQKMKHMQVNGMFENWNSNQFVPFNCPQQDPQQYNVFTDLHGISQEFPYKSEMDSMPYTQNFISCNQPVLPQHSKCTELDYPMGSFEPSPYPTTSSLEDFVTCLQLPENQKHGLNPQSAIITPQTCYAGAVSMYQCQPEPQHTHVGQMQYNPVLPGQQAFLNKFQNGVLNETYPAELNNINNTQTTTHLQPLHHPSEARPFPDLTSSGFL

In the case of `COc1ccc(N)c(C)c1`, the Potency result (in [1]; in test [2]; in test [4]; in test [6]; in [8]; in the test with Aromatase (Homo sapiens)) was “inactive” throughout. For the same compound, the Potency result in test [9], in [10], in [11], in test [12] and in test [13] was “inactive” each time. For the same compound, the call in [3], in test [5], in test [7], in test [14] and in [15] was inactive.
As for `CC1(C)S[C@@H]2[C@H](NC(=O)COc3ccccc3)C(=O)N2[C@H]1C(=O)O`, the Potency result in test [1], in [2], in [4], in test [6], in test [16] and in [8] was “inactive” in each case. Moreover, the Potency result (with Aromatase (Homo sapiens); in test [9]; in test [10]; in [11]; in test [12]; in [13]) was “inactive” throughout. For the same compound, the compound was classed as inactive in test [3], in [5], in [7], in test [17], in test [18] and in [19]. The compound was classed as inactive in test [14] and in test [15].
As to `CNC(=O)Oc1ccc2c(c1)[C@]1(C)CCN(C)[C@@H]1N2C`, the Potency result in [1], in test [2], in test [4], in [6], in [16] and in test [8] was “inactive” in each case. The Potency result (with Aromatase (Homo sapiens); in [9]; in test [11]; in [12]; in test [13]) was “inactive” each time. Also, the compound was called inactive in [3], in test [5], in [7], in [17], in [18] and in [19]. The compound was called inactive in [14] and in test [15].
As for `Nc1nc(N)nc(-c2ccccc2)n1`, the Potency result (in [1]; in test [2]; in test [4]; in test [6]; in test [8]; in the test with Aromatase (Homo sapiens)) was “inactive” throughout. In addition, the Potency entry in test [9], in test [11], in test [12] and in test [13] was “inactive” throughout. Further, the compound was called inactive in test [3], in [5], in test [7], in [17], in test [18] and in test [19]. The outcome in test [14] and in test [15] was inactive. Besides, the Potency entry in [16] was “inactive and 34.4 µM (active)”.
For the compound `CCCCCCCC=O`, the Potency result in [1], in test [2], in test [4], in test [6], in [16] and in test [8] was “inactive” in each case. The Potency entry (with Aromatase (Homo sapiens); in test [9]; in test [10]; in test [11]; in test [13]) was “inactive” throughout. The call in test [3], in [5], in test [7], in test [17], in test [14] and in [15] was inactive.
As for `CCCCC(C=O)CC` (configuration not stated), the Potency entry in test [1], in [2], in test [4], in test [6], in test [16] and in [8] was “inactive” in each case. Moreover, the Potency entry (with Aromatase (Homo sapiens); in test [9]; in test [10]; in test [11]; in test [13]) was “inactive” each time. Also, the compound was classed as inactive in test [3], in [5], in test [7], in test [17], in test [18] and in [19]. Also, the compound was classed as inactive in [14].
Regarding `CCCCCCCO`, the Potency entry in [1], in test [2], in [4], in test [6], in test [16] and in [8] was “inactive” each time. The Potency entry (with Aromatase (Homo sapiens); in test [9]; in test [10]; in test [11]; in test [12]; in test [13]) was “inactive” in each case. Moreover, the compound was classed as inactive in test [3], in [5], in [7], in test [17], in [18] and in [14]. In test [15], the result was inactive.
`CCNc1cccc(C)c1`: the Potency result in test [1], in test [2], in [4], in test [6], in test [16] and in [8] was “inactive” in each case. Moreover, the Potency entry (in the test with Aromatase (Homo sapiens); in [9]; in test [10]; in test [11]; in [12]; in test [13]) was “inactive” throughout. For the same compound, the call in test [3], in [5], in test [7], in [17], in test [18] and in [14] was inactive. For the same compound, in test [15], the compound was classed as inactive.

These data come from PubChem BioAssay (Tox21).
